Measurements from the supplement of paper PMC10670038.
Counter-ions that a name gives are not always drawn. ± gives the standard deviation of the averaged measurements. In all, about 2,000 compounds were measured (“relative cell viability vs DMSO, compound + 0.2 uM CuET”: median about 1, lowest 2% from about 0.25 on). What follows is part of a selection rich in the lowest values, with near analogues and random picks from the rest.

test system: TE10; experiment: relative cell viability vs DMSO, compound + 0.2 uM CuET (fraction); TE10 is an esophageal squamous carcinoma line; higher = less cytotoxic; conditions: 2 µM; co-treatment: CuET (bis(diethyldithiocarbamate)copper) 0.2 uM; 48 h
Experimental: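 TE10 ESCC cells (1,000/well, 384-well plates) were treated with Selleck bioactive library compounds at 2 uM combined with 0.2 uM CuET (copper diethyldithiocarbamate) for 48 h. Viability was read by CellTiter-Glo and expressed relative to DMSO wells. Two technical replicates (A, B).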

Structure (SMILES)	relative cell viability
COc1cc2c(cc1NS(=O)(=O)c1ccc(Br)cc1C)n(C)c(=O)n2C	1.17 ± 0.15
CCCC(=O)Nc1cccc(NC(=O)c2ccccc2Br)c1	1.01 ± 0.16
O=C(O)CCNc1cc(N2CCc3ccccc3CC2)nc(-c2ccccn2)n1	0.765 ± 0.0059
CNc1nc(Nc2cnn(C3CCN(C4COC4)CC3F)c2Cl)ncc1C(F)(F)F (stereo unspecified)	1.195 ± 0.0015
Nc1cccc(-c2cc3c(Oc4cccc(O)c4)ncnc3[nH]2)c1	0.976 ± 0.062
c1cc(-c2cnn3cc(-c4ccc(N5CCNCC5)cc4)cnc23)c2cccnc2c1	0.182 ± 0.0055
CC(C)Oc1ccc(-c2cnc3c(-c4ccnc5ccccc45)cnn3c2)cc1	1.15 ± 0.088
COc1ccc(-c2cnc3c(-c4cccc5ncccc45)cnn3c2)cc1	1.17 ± 0.13
Cc1c(C(=O)Nc2ccc(N3C[C@@H](C)O[C@@H](C)C3)nc2)cccc1-c1ccc(OC(F)(F)F)cc1 [LDE225 (NVP-LDE225,Erismodegib)]	0.714 ± 0.081
CNc1ncnc2c1ncn2[C@@H]1O[C@H](CO)[C@@H](O)[C@H]1O [N6-methyladenosine (m6A)]	1.06 ± 0.23
COc1nc(N)nc2c1ncn2[C@@H]1O[C@H](CO)[C@@H](O)[C@@H]1O [Nelarabine]	1.21 ± 0.043
COc1ccc(C[C@H](N)C(=O)N[C@H]2[C@@H](O)[C@H](n3cnc4c(N(C)C)ncnc43)O[C@@H]2CO)cc1 [Puromycin 2HCl]	0.249 ± 0.0061
Nc1nonc1C(=Nc1ccc(F)c(Cl)c1)NO	1.15 ± 0.14
O=C(Nc1cc2cc[nH]c2cn1)c1ccccc1	0.3986 ± 0.0004
CS(=O)(=O)N1CCN(Cc2cc3nc(-c4cccc5[nH]ncc45)nc(N4CCOCC4)c3s2)CC1	0.68 ± 0.0074
COc1ccc(-c2nc(N3CCOCC3)c3sc(CN(C)c4ncc(C(=O)NO)cn4)cc3n2)cn1	0.1569 ± 0.00068
Cc1c(CN2CCN(C(=O)[C@H](C)O)CC2)sc2c(N3CCOCC3)nc(-c3cnc(N)nc3)nc12	0.495 ± 0.091
NCCCC[C@@H]1NC(=O)[C@@H](Cc2ccc(O)cc2)NC(=O)[C@H](CC(=O)O)NC(=O)CNC(=O)[C@H](CCCN=C(N)N)NC1=O [Cyclo(RGDyK)]	1.19 ± 0.27
O=C(O)c1ccc(N2C(=O)C(=Cc3ccc(-c4ccc([N+](=O)[O-])cc4)o3)C=C2c2ccccc2)cc1	1.1 ± 0.22
O=C(CCCCCCC(=O)Nc1ccccc1)NO [Vorinostat (SAHA, MK0683)]	0.473 ± 0.055
Cc1cc(C)cc(C(=O)NOCCCCCC(=O)NO)c1	0.23 ± 0.02
Cc1cc(Cl)ccc1OCCCC(=O)NO [Droxinostat]	0.997 ± 0.063
C[C@H](O)[C@H](O)[C@@H](O)[C@@H](O)C=O [L-(+)-Rhamnose Monohydrate]	1.15 ± 0.046
CC(NC(=O)Cc1cc(F)cc(F)c1)C(=O)NC(C(=O)OC(C)(C)C)c1ccccc1 (stereo unspecified)	1.23 ± 0.04
CN(CCOc1ccc(CC2SC(=O)NC2=O)cc1)c1ccccn1 (stereo unspecified) [Rosiglitazone HCl]	1.06 ± 0.062
CN(CCOc1ccc(CC2SC(=O)NC2=O)cc1)c1ccccn1 (stereo unspecified) [Rosiglitazone maleate]	1.12 ± 0.081

Structure (SMILES)	relative cell viability
CN(CCOc1ccc(CC2SC(=O)NC2=O)cc1)c1ccccn1 (stereo unspecified) [Rosiglitazone]	1.04 ± 0.052
COC(=O)C1=C(C#N)NC(C)=C(C(=O)OC(C)C)C1c1cccc([N+](=O)[O-])c1 (stereo unspecified) [Nilvadipine]	1.11 ± 0.1
O=C(Nc1cccc2cccnc12)c1ccc(N2C(=O)C3C4C=CC(C4)C3C2=O)cc1 (stereo not drawn) [IWR-1-endo]	0.994 ± 0.1
Cc1ccc(S(=O)(=O)c2ccc([N+](=O)[O-])o2)cc1	0.175 ± 0.0036
NC(=O)N/N=C/c1ccc([N+](=O)[O-])o1 [Nitrofural]	1.3 ± 0.033
Nc1ccc(S(=O)(=O)Nc2ncccn2)cc1 [Sulfadiazine]	1.03 ± 0.045
CNS(=O)(=O)CCc1ccc2[nH]cc(C3CCN(C)CC3)c2c1 [Naratriptan]	1.2 ± 0.1
CCN(CCO)CCCOc1ccc2c(Nc3cc(CC(=O)Nc4cccc(F)c4)[nH]n3)ncnc2c1 [Barasertib (AZD1152-HQPA)]	1.25 ± 0.26
CC(NC(=O)C(Cc1ccccc1)NC(=O)OCc1ccccc1)C(=O)CF (stereo unspecified)	1.14 ± 0.028
CC(C)C[C@@H](C=O)NC(=O)[C@H](CC(C)C)NC(=O)[C@H](CC(C)C)NC(=O)OCc1ccccc1	0.223 ± 0.006
CCCC[C@@H](C=O)NC(=O)[C@H](CC(C)C)NC(=O)OCc1ccccc1 [Calpeptin]	1.12 ± 0.036
C[C@]12CCC(=O)C=C1[C@@H]1C[C@@H]1[C@H]1[C@@H]3[C@@H]4C[C@@H]4[C@@]4(CCC(=O)O4)[C@@]3(C)CC[C@@H]12 [Drospirenone]	0.77 ± 0.4
O=C(Cc1ccc(-c2ccc(OCCN3CCOCC3)cc2)cn1)NCc1ccccc1	0.827 ± 0.037
CC(C)CC(CC(=O)NO)C(=O)N[C@@H](Cc1ccc2ccccc2c1)C(=O)N[C@@H](C)C(=O)NCCN (stereo partly specified)	1.19 ± 0.051
COc1ccc(C[C@H](NC(=O)[C@H](C)NC(=O)CN2CCOCC2)C(=O)N[C@@H](Cc2ccccc2)C(=O)[C@@]2(C)CO2)cc1	0.198 ± 0.0095
COC(=O)[C@H](Cc1ccccc1)NC(=O)[C@@H](N)CC(=O)O [Aspartame]	1.09 ± 0.034
CC(C)c1nc(CN(C)C(=O)N[C@@H](CCN2CCOCC2)C(=O)N[C@H](CC[C@H](Cc2ccccc2)NC(=O)OCc2cncs2)Cc2ccccc2)cs1 [Cobicistat (GS-9350)]	0.957 ± 0.025
CC(C)C[C@H](NC(=O)[C@H](CCc1ccccc1)NC(=O)CN1CCOCC1)C(=O)N[C@@H](Cc1ccccc1)C(=O)N[C@@H](CC(C)C)C(=O)[C@@]1(C)CO1 [Carfilzomib (PR-171)]	0.198 ± 0.019
CC(=O)NC(Cc1ccc(O)cc1)C(=O)NC(CCCN=C(N)N)C(=O)NC(Cc1ccccc1)C(N)=O (stereo unspecified)	0.977 ± 0.19
COC[C@H](NC(=O)c1cnc(C)s1)C(=O)N[C@@H](COC)C(=O)N[C@@H](Cc1ccccc1)C(=O)[C@@]1(C)CO1 [Oprozomib (ONX 0912)]	0.182 ± 0.0023
CC(C)C[C@H](NC(=O)[C@H](Cc1ccccc1)NC(=O)c1cnccn1)B(O)O [Bortezomib (PS-341)]	0.348 ± 0.058
Cc1c(-c2ccnn2C)cc(C(=O)NCc2ccc(S(C)(=O)=O)cn2)c(=O)n1-c1cccc(C(F)(F)F)c1 [Alvelestat (AZD9668)]	0.993 ± 0.044
CC(C)(C)c1cnc(CSc2cnc(NC(=O)C3CCNCC3)s2)o1	0.963 ± 0.093
COc1c2ccoc2cc2oc(=O)ccc12 [Bergapten]	1.12 ± 0.038
CCC(=O)O[C@]1(C(=O)SCF)[C@H](C)C[C@H]2[C@@H]3C[C@H](F)C4=CC(=O)C=C[C@]4(C)[C@@]3(F)[C@@H](O)C[C@@]21C [Fluticasone propionate]	1.02 ± 0.043
Oc1c(Br)cc(Br)c2cccnc12 [Broxyquinoline]	0.689 ± 0.033

Structure (SMILES)	relative cell viability
O=S(=O)(O)c1cc(O)ccc1O [Ethamsylate]	1.08 ± 0.096
C=CCc1ccc(O)c(-c2cc(CC=C)ccc2O)c1 [Magnolol]	1.02 ± 0.057
O=S(=O)(O)CCS [Mesna]	1.08 ± 0.024
CN1CCN(Cc2ccc(NC(=O)Cc3ccc(Oc4cc(NC(=O)C5CC5)ncn4)cc3)cc2C(F)(F)F)CC1	0.9884 ± 0.0017
CCS(=O)(=O)Nc1ccc2[nH]c(O)c(C(=Nc3ccc(CN4CCCCC4)cc3)c3ccccc3)c2c1 [Hesperadin]	0.5395 ± 0.0028
CCOC(=O)C1=C(N)Oc2ccc(Cl)cc2C1C(C#N)C(=O)OCC (stereo unspecified)	0.663 ± 0.023
CN[C@@H](C)C(=O)N[C@H](C(=O)N1CCC[C@H]1C(=O)N[C@H](C(=O)NCCCCCCNC(=O)[C@@H](NC(=O)[C@@H]1CCCN1C(=O)[C@@H](NC(=O)[C@H](C)NC)C1CCCCC1)C(c1ccccc1)c1ccccc1)C(c1ccccc1)c1ccccc1)C1CCCCC1	0.437 ± 0.011
CC(C)(C)c1[nH]cnc1/C=c1\[nH]c(=O)/c(=C/c2ccccc2)[nH]c1=O [Plinabulin (NPI-2358)]	0.753 ± 0.058
COCCOc1nc(-c2ccc(Cl)c(Cl)c2)n(-c2ccc(NC(=O)CCl)cc2)n1 [MI-2 (MALT1 inhibitor)]	0.115 ± 0.0096
NCC(=O)Nc1ccc(-n2nc(C(F)(F)F)cc2-c2ccc3c(ccc4ccccc43)c2)cc1	0.649 ± 0.017
COc1nc(-c2ccc3c(c2)OCO3)n(-c2ccc(NC(=O)CSc3ccccc3)cc2)n1 [SecinH3]	1.25 ± 0.17
CN(C)c1cc(NC(=O)CNC(C)(C)C)c(O)c2c1CC1CC3C(N(C)C)C(=O)C(C(N)=O)=C(O)C3(O)C(=O)C1=C2O (stereo unspecified) [Tigecycline]	0.994 ± 0.068
O=Nc1c(-c2c(O)[nH]c3cc(Br)ccc23)[nH]c2ccccc12	1.083 ± 0.0023
C[N+]1(C)[C@@H]2C[C@@H](OC(=O)C(O)(c3cccs3)c3cccs3)C[C@H]1[C@@H]1O[C@@H]12 [Tiotropium Bromide hydrate]	0.962 ± 0.027
C=C1CC2(O)OC3(CC2C(C)C)C(C)CCC13 (stereo unspecified) [Curcumol]	0.838 ± 0.028
CC(=O)Nc1ccc(C(=O)Nc2ccccc2N)cc1 [CI994 (Tacedinaline)]	1.23 ± 0.26
CC(C)[C@H](C(=O)Nc1ccc(C(=O)NO)cc1)c1ccccc1	0.178 ± 0.0071
CCCCN(Cc1ccc(C(=O)NO)cc1)C(=O)Nc1ccccc1 [Nexturastat A]	0.837 ± 0.056
Cc1c(C(=O)NN2CCCCC2)nn(-c2ccc(Cl)cc2Cl)c1-c1ccc(Cl)cc1 [Rimonabant]	0.716 ± 0.15
NC1=N[C@@]2(c3cc(NC(=O)c4ccc(F)cn4)ccc3F)COC[C@H]2CS1	0.948 ± 0.07
O=C(O)C(Cc1ccccc1[N+](=O)[O-])=NNc1nc(-c2ccc(Cl)c(Cl)c2)cs1	1.04 ± 0.16
O=C(/C=C\n1cnc(-c2cc(C(F)(F)F)cc(C(F)(F)F)c2)n1)NNc1cnccn1	0.29 ± 0.015
COc1cc(-c2ncn(/C=C\C(=O)OC(C)C)n2)cc(C(F)(F)F)c1	0.25 ± 0.0078
O=C(/C=C/n1cnc(-c2cc(C(F)(F)F)cc(C(F)(F)F)c2)n1)N1CC(F)(F)C1	0.355 ± 0.025
